In PubChem BioAssay (NCI) one finds growth data, which are given here for 8 compounds.

Common to all, as to test: NCI-60 one-dose screen, 48 h (100 = growth as untreated, 0 = no growth, -100 = all killed)
One experiment has as its system HCT-15 colon. The settings on record: 10 µM unless noted.
A further experiment deals with HT29 colon. The settings on record: 10 µM unless noted.
Another experiment relates to SNB-75 CNS. The settings on record: 10 µM unless noted.
The subject of a further experiment is SNB-19 CNS. The settings on record: 10 µM unless noted.
The subject of the next experiment is U251 CNS. The settings on record: 10 µM unless noted.
A further experiment relates to PC-3 prostate. The settings on record: 10 µM unless noted.
Another experiment has as its system SK-MEL-5 melanoma. The settings on record: 10 µM unless noted.
A further experiment relates to UACC-62 melanoma. The settings on record: 10 µM unless noted.
The subject of another experiment is LOX IMVI melanoma. The settings on record: 10 µM.
The subject of a further experiment is SK-MEL-28 melanoma. The settings on record: 10 µM unless noted.
The subject of another experiment is SK-MEL-2 melanoma. The settings on record: 10 µM unless noted.
The next experiment deals with EKVX NSCLC. The settings on record: 10 µM unless noted.
The subject of a further experiment is SN12C renal. The settings on record: 10 µM unless noted.
The next experiment concerns UO-31 renal. The settings on record: 10 µM unless noted.
For a further experiment, the system named is TK-10 renal. The settings on record: 10 µM unless noted.
In another experiment the test system is ACHN renal. The settings on record: 10 µM unless noted.
A further experiment deals with CAKI-1 renal. The settings on record: 10 µM unless noted.
A further experiment deals with A498 renal. The settings on record: 10 µM unless noted.
A further experiment has as its system CCRF-CEM leukemia. The settings on record: 10 µM unless noted.
The subject of another experiment is MOLT-4 leukemia. The settings on record: 10 µM unless noted.

Compounds without any hit were thinned out: in the full panel of roughly 83,000, 20% have a hit.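 Testing used 96-well plates and a 48-hour single-concentration exposure. Example: -40 means 40% of the starting cells died.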 Values without a mark were called inactive. Active and inactive are the calls of the source. How the source made its calls: active means growth percent below 10; inactive means the rest.

As to `CC12CCC(O)CC1=CCC1C2CCC2(C)C3=NN=CC3CC12` (stereo unspecified), the growth with HCT-15 colon is 95.1%; in the experiment on HT29 colon, 99%; in the experiment with SNB-75 CNS, 93.7%; in the experiment with SNB-19 CNS, 103%; in the experiment with U251 CNS, 101%; in the experiment on PC-3 prostate it was 103%. For the same compound, the growth is 96.4% in the experiment with SK-MEL-5 melanoma; 92.5% with UACC-62 melanoma; 100% in the experiment on LOX IMVI melanoma; 103% with SK-MEL-28 melanoma; 118% in the experiment with SK-MEL-2 melanoma; 81.9% with EKVX NSCLC. Also, the growth with SN12C renal was 105%; with UO-31 renal, 105%; in the experiment with TK-10 renal, 108%; in the experiment with ACHN renal, 97.7%; with CAKI-1 renal it was 127%; with A498 renal, 124%. Moreover, the figures for the growth with CCRF-CEM leukemia and in the experiment on MOLT-4 leukemia were 91% and 83.8%, respectively.

In the case of `c1ccc2sc(SSN3CC4CCC(CC4)C3)nc2c1`, the growth with HCT-15 colon was 110%; in the experiment on HT29 colon it was 114%; in the experiment on SNB-75 CNS, 85.8%; in the experiment with SNB-19 CNS, 105%; in the experiment on U251 CNS, 106%; in the experiment on PC-3 prostate, 100%. Also, the growth is 97.9% in the experiment on SK-MEL-5 melanoma; 90.5% in the experiment on UACC-62 melanoma; 92.1% in the experiment on LOX IMVI melanoma; 132% in the experiment on SK-MEL-28 melanoma; 124% in the experiment with SK-MEL-2 melanoma; 106% in the experiment with EKVX NSCLC. Besides, the growth in the experiment on SN12C renal is 104%; in the experiment on UO-31 renal, 55.1%; in the experiment on TK-10 renal, 121%; in the experiment with ACHN renal, 98.3%; with CAKI-1 renal, 104%; in the experiment on A498 renal, 142%. The growth in the experiment on CCRF-CEM leukemia is 111%; in the experiment on MOLT-4 leukemia, 56.3%.

Take `CCOC(=O)c1[nH]c(C#N)c(C(=O)OCC)c1C`: the growth was 92.2% in the experiment on HCT-15 colon; 103% with HT29 colon; 96.9% with SNB-75 CNS; 106% in the experiment on SNB-19 CNS; 99.1% in the experiment on U251 CNS; 102% in the experiment with PC-3 prostate. For the same compound, the growth with SK-MEL-5 melanoma was 102%; in the experiment with UACC-62 melanoma, 91.2%; in the experiment on LOX IMVI melanoma, 107%; in the experiment on SK-MEL-28 melanoma, 112%; with SK-MEL-2 melanoma it was 104%; with EKVX NSCLC, 93.3%. For the same compound, the growth in the experiment with SN12C renal was 92.5%; in the experiment on UO-31 renal, 90.2%; with TK-10 renal it was 104%; with ACHN renal it was 101%; with CAKI-1 renal it was 94.7%; in the experiment on A498 renal it was 96.7%. Besides, the growth with CCRF-CEM leukemia was 97.3%.

Consider `CCCc1cc(=O)oc2c3c(c4c(c12)OC(C)(C)CC4)OC(C)[C@H](C)[C@@H]3O` (stereo partly specified), for which the growth in the experiment with HCT-15 colon is 55.5%; with HT29 colon, 58.8%; with SNB-75 CNS it was 91.5%; in the experiment with SNB-19 CNS, 94.4%; in the experiment with U251 CNS, 75.1%; with PC-3 prostate, 42.7%. For the same compound, the growth was 86.9% in the experiment with SK-MEL-5 melanoma; 68.9% in the experiment with UACC-62 melanoma; 83.1% in the experiment with LOX IMVI melanoma; 93.1% in the experiment on SK-MEL-28 melanoma; 13.6% in the experiment on SK-MEL-2 melanoma; 90% in the experiment with EKVX NSCLC. The growth was 81% in the experiment with SN12C renal; 34.9% in the experiment on UO-31 renal; 139% in the experiment on TK-10 renal; 66.1% in the experiment with ACHN renal; 104% in the experiment with CAKI-1 renal; 63% with A498 renal. The results for the growth in the experiment on CCRF-CEM leukemia and in the experiment with MOLT-4 leukemia were 84.8% and 54.9%, respectively.

Consider `NC1=C(Br)C(=O)c2ncccc2C1=O`, for which the growth in the experiment on HCT-15 colon was 2.56% (active); with HT29 colon, 49.1%; in the experiment with SNB-75 CNS, -84.2% (active); in the experiment on SNB-19 CNS, -86.7% (active); in the experiment with U251 CNS, -82.2% (active); in the experiment with PC-3 prostate, 11.9%. Besides, the growth in the experiment with SK-MEL-5 melanoma is -98.3% (active); with UACC-62 melanoma, -96.3% (active); in the experiment with LOX IMVI melanoma, -71.2% (active); in the experiment with SK-MEL-28 melanoma it was -87.4% (active); in the experiment on SK-MEL-2 melanoma, -54.1% (active); in the experiment with EKVX NSCLC it was -14.2% (active). Also, the growth is -84.8% (active) with SN12C renal; -96.8% (active) in the experiment on UO-31 renal; 79.1% in the experiment on TK-10 renal; -7.81% (active) with ACHN renal; -81.2% (active) in the experiment with CAKI-1 renal; 113% in the experiment with A498 renal. For the same compound, the values for the growth in the experiment on CCRF-CEM leukemia and in the experiment with MOLT-4 leukemia were 10.5% and -5.62% (active), respectively.

Regarding `CCN(CC)CC(O)c1cc(-c2ccc(Cl)cc2)nc2cc(Cl)ccc12` (stereo unspecified), the growth with HCT-15 colon was 25.1%; in the experiment with HT29 colon, -50.1% (active); with SNB-75 CNS it was 38.3%; with SNB-19 CNS, 56.8%; in the experiment with U251 CNS, 8.59% (active); with PC-3 prostate, 28.5%. In addition, the growth with SK-MEL-5 melanoma is -95.6% (active); in the experiment with UACC-62 melanoma, -56.6% (active); with LOX IMVI melanoma, 11%; in the experiment on SK-MEL-28 melanoma, -56.6% (active); in the experiment with SK-MEL-2 melanoma, 22.7%; with EKVX NSCLC it was 60.5%. Moreover, the growth was 29.6% with SN12C renal; 35.2% in the experiment on UO-31 renal; 20.6% in the experiment on TK-10 renal; 7.25% (active) in the experiment with ACHN renal; -16.5% (active) in the experiment on CAKI-1 renal; 64.6% in the experiment on A498 renal. For the same compound, the results for the growth with CCRF-CEM leukemia and in the experiment on MOLT-4 leukemia were 3.88% (active) and -18.3% (active), respectively.

`CCN1/C(=C/C(C)=C/c2sc3ccc4ccccc4c3[n+]2CC)Sc2ccc3ccccc3c21`: the growth was -81.8% (active) with HCT-15 colon; -80.6% (active) in the experiment with HT29 colon; -94.3% (active) in the experiment on SNB-75 CNS; -96.5% (active) with SNB-19 CNS; -94.1% (active) with U251 CNS; -84% (active) with PC-3 prostate. The growth was -97.6% (active) with SK-MEL-5 melanoma; -96.6% (active) in the experiment on UACC-62 melanoma; -73.9% (active) in the experiment on LOX IMVI melanoma; -98.3% (active) in the experiment on SK-MEL-28 melanoma; -93.5% (active) with SK-MEL-2 melanoma; -90.8% (active) in the experiment with EKVX NSCLC. The growth was -84.9% (active) in the experiment with SN12C renal; -89.8% (active) in the experiment on UO-31 renal; -97.2% (active) with ACHN renal; -97.9% (active) with CAKI-1 renal; -98.3% (active) in the experiment with A498 renal; -43.6% (active) in the experiment with MOLT-4 leukemia.

For `CCC(=O)c1cc([N+](=O)[O-])c(Br)s1`, the growth with HCT-15 colon is 61%; in the experiment with HT29 colon, 41.6%; in the experiment with SNB-75 CNS, 95.7%; in the experiment with SNB-19 CNS, 99.8%; in the experiment on U251 CNS, 93.4%; in the experiment on PC-3 prostate it was 101%. In addition, the growth in the experiment on SK-MEL-5 melanoma was 98.9%; in the experiment with UACC-62 melanoma, 105%; in the experiment with LOX IMVI melanoma it was -41.2% (active); in the experiment with SK-MEL-28 melanoma, 110%; in the experiment on SK-MEL-2 melanoma, 106%; in the experiment with EKVX NSCLC, 104%. The growth in the experiment with SN12C renal is 103%; in the experiment with UO-31 renal, 74.7%; in the experiment on TK-10 renal, 96.6%; with CAKI-1 renal it was 95.8%; in the experiment with A498 renal it was 87%; with CCRF-CEM leukemia it was 1.7% (active). The growth in the experiment with MOLT-4 leukemia was 33.9%.
